Bioassay records: PubChem BioAssay, National Center for Advancing Translational Sciences (NCATS)
Pf growth 48h = Primary qHTS for delayed death inhibitors of the malarial parasite plastid, 48 hour incubation; actives 5.9% (n = 310,000); P. falciparum luciferase growth in erythrocytes, 48 h; Potency, µM (series often up to 28.7 µM), hits mostly inhibitors
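Compounds are pin-transferred into medium, infected erythrocytes (2% hematocrit, 0.1% parasitemia final) are added, and plates sit one parasite generation at 37 C in 5% CO2. Detection reagent is then added and luminescence measured.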
Pf growth 96h = Primary qHTS for delayed death inhibitors of the malarial parasite plastid, 96 hour incubation; P. falciparum luciferase reporter growth, 96 h; Potency, µM (top dose mostly 28.7 µM), hits mostly inhibitors; actives 6.9% (n = 320,000)
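P. falciparum expressing integrated firefly luciferase grown in erythrocytes (2% hematocrit, 0.05% parasitemia final) with compounds for 96 hours at 37 C, 5% CO2. Growth inhibition read as loss of luminescence after adding luciferase detection reagent.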
HCV inhibitor = qHTS Assay for Inhibitors of Hepatitis C Virus (HCV). Huh7.5.1 HCVcc-Cre infection, luciferase reporter, 44 h. Potency, µM (highest dose often 41.8 µM), actives largely listed as inhibitors. actives 3.4% (n = 340,000)
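Antiviral activity was scored by luciferase reporter output from cells infected with HCVcc-Cre (~0.5 moi) in presence of compound, 44 h infection period, cells seeded 1,000/well 4 h prior.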
Sm TGR inh = qHTS Assay for the Inhibitors of Schistosoma Mansoni Peroxiredoxins | Schistosoma mansoni thioredoxin glutathione reductase (TGR), Q962Y6 | purified TGR, DTNB reduction, TNB absorbance 405 nm | Potency, µM (doses to about 114 µM), most hits filed as inhibitors | actives 3% (n = 360,000) | AID 485364, 2010; also: nearly all actives have a fitted effect of over 60% in size
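TGR 20 nM + NADPH 100 uM (dispensed conc.), cpd preinc 15 min RT; start with NADPH (500 uM addition) then DTNB (15 mM addition). Kinetic TNB absorbance, 405 nm filter. Four-parameter Hill fit across titration.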
HCMV antiviral = qHTS Assay for inhibitors of the human cytomegalovirus (HCMV); actives 4.5% (n = 410,000); activity change, negative = inhibition, % at 57.5 µM; HFF cells, HCMV-luciferase reporter, 72 h; hits give low values; AID 1259415, 2018; in the data active = activity change below about -60%; inconclusive = no clear call, values can overlap the other calls; inactive = above about -39%
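Human foreskin fibroblasts infected with luciferase-reporter HCMV at MOI 1 PFU/cell, compounds at two doses. Luciferase measured 72 h post infection; normalized to buffer-only basal and Salinomycin (10uM) controls.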
SARS PLP yeast = qHTS of Yeast-based Assay for SARS-CoV PLP | S. cerevisiae expressing SARS-CoV PLpro, growth rescue | Potency, µM (titrated, usually from 32.9 µM), most hits filed as activators | actives 0.19% (n = 330,000); calls by dose curve; also: nearly all actives have a fitted effect of over 55% in size
Hits are given with their value; 0 = inactive; ? = inconclusive; - = not tested or not shown. In the library only some 15% were active in any assay of this set; here they are far more common. Unless noted, calls follow the shape of the dose curve; as a rule, active = well fitted curve in the direction sought with a large enough effect; inconclusive = small, poorly fitted or top-dose-only effect, or another doubt; inactive = no such curve, though single readings can be large; an effect the other way counts as inactive or inconclusive.

SMILES	Pf growth 48h	Pf growth 96h	HCV inhibitor	Sm TGR inh	HCMV antiviral	SARS PLP yeast
Nc1ncnc2c1ncn2[C@@H]1O[C@H](CNCc2ccccc2OCC(=O)N2CCCCC2)[C@@H](O)[C@H]1O	-	-	0	-	0	0
COc1ccc(CNC(=O)c2ccccc2NC(=O)C2=CSCCO2)c(OC)c1	?	?	?	0	0	0
O=C(CN1C(=O)CCC1=O)Nc1ccc(Br)cc1	0	0	0	0	?	0
CC(C)CNC(=S)N1CCN(C(c2ccccc2)c2ccccc2)CC1	?	2.08µM	0	0	0	0
CCOc1ccc(-n2c(CCC(=O)O)ccc2-c2ccc(Br)cc2)cc1	-	-	-	?	0	-
COc1ccc(C(=O)NCCc2c[nH]c3ccccc23)cc1S(=O)(=O)N1CCCCC1C (configuration not stated)	8.3µM	13µM	?	0	0	0
COc1ccc(C(CNC(=O)Cc2cccs2)N(C)C)cc1 (configuration not stated)	0	0	0	0	0	0
O=C(C1=C[C@H](c2ccc3c(c2)OCO3)C[C@H](OCCCCO)O1)N1CCN(Cc2ccc3c(c2)OCO3)CC1	?	?	0	0	0	0
CCc1nonc1NC(=O)c1oc2ccc(C)cc2c1C	0	?	0	0	0	0
C#CCOCCOCCOCCNc1nc(N2CCN(C(=O)[C@H](CCC(=O)O)n3cc(C(N)Cc4ccc(O)cc4)nn3)CC2)nc(N2CCN(C(=O)[C@H](CCCCN)n3cc(C(N)[C@H](C)CC)nn3)CC2)n1 (some centres not stated)	0	0	-	32µM	-	0
COCCNC(=O)C(c1ccc(C)cc1)N(C(=O)CCC(=O)Nc1ccccn1)c1ccccc1C (configuration not stated)	0	8.3µM	0	0	0	0
Cc1ccc(NC(=O)Cn2nc(-c3ccco3)ccc2=O)cc1Cl	0	?	0	6.31µM	0	0
Nc1cc(Cl)nc(N/N=C/c2ccccc2[N+](=O)[O-])n1	0	6.57µM	0	0	0	0
COc1ccc(C2CC(=O)N3CN(Cc4ccco4)CSC3=C2C#N)cc1 (configuration not stated)	0	?	0	40µM	0	0
O=C(NC1CCCC1)C(c1cccs1)N(Cc1ccco1)C(=O)Cn1nnc(-c2cccs2)n1 (configuration not stated)	?	0	?	0	-	0
Cn1cnnc1SCC(=O)Nc1cccc(C(=O)O)c1	-	0	0	0	0	0
Cc1cnc(NC(=O)c2sc(Nc3ccccc3)nc2N)o1	0	0	?	0	0	0
CNC[C@H](Cc1cccc2ccccc12)NC[C@H](CCSC)NCC1CCC(C(C)(C)C)CC1 (some centres not stated)	-	-	?	-	-	0
COc1cc(C2NC(=O)N(C)C3=C2C(=O)N(c2ccccc2)C3)ccc1O (configuration not stated)	-	-	-	?	-97.0	-
O=C(CNCC1CCCO1)Nc1ccc(N2CCCCCC2)cc1 (configuration not stated)	0	0.262µM	0	0	0	0
CCN(CC)c1ccc(/C=N/N2CC(=O)NC2=S)cc1	?	3.7µM	0	0	0	0
CCOC(=O)C1=C(C)NC2=C(C(=O)CC(c3cccs3)C2)C1c1cccs1 (configuration not stated)	4.1µM	?	?	0	0	0
C#CCOCCOCCOCCNc1nc(N2CCN(C(=O)CCCCCCCCCCNC(=O)[C@H](CCCCN)n3cc(CCCC(=O)O)nn3)CC2)nc(N2CCN(C(=O)CCCCCCCCCCNC(=O)[C@H](CCCN=C(N)N)n3cc(C[C@@H](C)CC)nn3)CC2)n1	10.4µM	13.1µM	?	0	-	0
O=C(N/C(=C\c1ccco1)C(=O)N1CCOCC1)c1ccc([N+](=O)[O-])cc1	0	4.7µM	0	0	0	0
CC1CCCCN1c1nc2nonc2nc1N1CCCCC1C (configuration not stated)	?	?	0	0	0	0
SMILES	Pf growth 48h	Pf growth 96h	HCV inhibitor	Sm TGR inh	HCMV antiviral	SARS PLP yeast
Cc1c(Cl)cccc1-n1c(SCC(=O)NCc2ccccc2Cl)nnc1-c1ccncc1	8.28µM	8.28µM	0	0	-101.9	0
CCCN(C(=O)c1sc2nc3n(c(=O)c2c1C)CCCC3)c1ccccc1C	-	-	-	0	-102	-
Cc1cc(C)c2c(N)c3cccc(C)c3nc2n1	4.1µM	6.6µM	13µM	0	-99	?
COc1cccc(N2C(=O)CC(N3CCC(C(N)=O)(N4CCCCC4)CC3)C2=O)c1 (configuration not stated)	0	?	0	18µM	0	0
Cc1ccc(CNC(=O)C(=O)NCC(c2cccs2)S(=O)(=O)c2cccs2)cc1 (configuration not stated)	-	-	-	22µM	0	-
COC(=O)CN1C(c2ccc(Cl)cc2)=Nc2ccc(Cl)cc2C1c1ccccc1 (configuration not stated)	2.62µM	3.29µM	?	0	0	0
O=S(=O)(NCC(c1ccco1)N1CCCCC1)c1ccccc1C(F)(F)F (configuration not stated)	?	?	0	0	0	0
CCc1ccc(CN2CCCC(C(=O)Nc3ccc(-c4cscn4)cc3)C2)o1 (configuration not stated)	?	0	0	0	0	0
Cc1ccc(CNC(=O)C2CCC(=O)N2C(C)C)cc1 (configuration not stated)	0	?	0	0	0	0
CCc1nc2ccccc2c(C(=O)OCC(=O)Nc2cccc(S(=O)(=O)NC3=NCCCCC3)c2)c1C	?	0	8.91µM	0	?	0
COc1ccc(S(=O)(=O)N2CCCCC2)cc1NC(=O)Cc1ccsc1	?	13.1µM	0	0	0	0
Cc1noc(C)c1COc1cccc(C(=O)OC(C)C#N)c1 (configuration not stated)	?	0	0	0	0	0
COc1cccc(CC2(CO)CCCN(Cc3cn(C)c4ccccc34)C2)c1 (configuration not stated)	?	0	?	0	?	0
CCc1nc2ccccc2n1CC(=O)Nc1cc(C)on1	0	4.65µM	?	0	0	0
CCCS(=O)(=O)N1CCN(C2CCC(C)CC2)CC1 (configuration not stated)	0	10.4µM	0	-	0	0
CCc1nnc2c(Nc3ccc(N(CC)CC)cc3C)nc3ccccc3n12	-	-	-	0	?	-
O=C(c1cccc(F)c1)N1CCN(C(=O)C2CC2)CC1	0	0.33µM	0	0	0	0
COC(=O)c1cc(C)sc1NC(=O)CCCC(=O)O	0	9.3µM	0	0	0	0
CC(C)(C)OC(=O)N1CCC[C@H]1C(=O)N/N=C/c1cccc2nccnc12	15µM	?	0	0	0	0
C[C@@H]1CCCCO[C@H](CN(C)S(=O)(=O)c2ccccc2)[C@@H](C)CN([C@H](C)CO)C(=O)c2cc(NC(=O)Cc3ccccc3)ccc2O1	-	-	-	-	0	-
O=C(NC1CCCC1)c1cccc(S(=O)(=O)N2CCCC2)c1	?	0	0	0	0	0
